The record followed here is PubChem BioAssay.

Assay [1] is described as follows: resazurin metabolic signal in HepG2 cells – cell-based, resazurin fluorescence, 24 h, PK04 Diversity Set, profiling panel (AID 1172). Further: test concentration not given here. As to conditions: HepG2 viability, higher = more signal.
Assay [2] in a line: budding yeast growth changes without added modifier – OD600, strain BY4716, 24 h, basal condition, primary screen (AID 1173). As to conditions: S. cerevisiae BY4716 growth, OD600, 24 h; higher = more signal, called active from +8 up or from −8 down.
Assay [3] is described as follows: viability profiling in MM1S myeloma cells – cell-based, resazurin fluorescence, basal, 24 h, PK04 Diversity Set, profiling panel (AID 1174).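 Further: MM1S multiple myeloma cell line; test concentration not given here.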 As to conditions: higher = more signal, called active from +8 up or from −8 down. Background: Resazurin is reduced to fluorescent resorufin, in cell work by metabolically active cells.
Assay [4] deals with Dihydroorotate dehydrogenase (quinone), mitochondrial (Plasmodium falciparum (isolate 3D7)) (UniProt Q08210). Put plainly: inhibition of P. falciparum DHODH – biochemical, C-terminal His tag, absorbance 600 nm, primary screen (AID 1175).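 Further: recombinant parasite enzyme with a five histidine tag at its C terminus; test concentration not given here.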 As to conditions: PfDHODH enzyme, DCIP absorbance 600 nm; higher = more signal, called active from +8 up or from −8 down.
Assay [5] is described as follows: inhibition of PAO1 biofilm formation – strain PAO1, LB-PBS medium, absorbance 600 nm, primary screen (AID 1176). Further: test concentration not given here. The conditions noted are these: P. aeruginosa PAO1 growth/biofilm, A600, 12 h; higher = more signal.
Assay [6] can be described thus: growth modulation of vineyard yeast isolate – strain RM11-1a, OD600, basal, 24 h, primary screen (AID 1177).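 Further: cultures grown under basal conditions with no added stressor; test concentration not given here.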 The conditions noted are these: S. cerevisiae RM11-1a growth, OD600, 24 h; higher = more signal, called active from +8 up or from −8 down.
The nature of assay [7]: growth of efflux-deficient E. coli DRC39 – strain DRC39, OD650, 24 h, E. coli filamentation inducers, primary screen (AID 1178).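 Further: growth measured as culture turbidity by optical density at 650 nm; test concentration not given here.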 As to conditions: E. coli DRC39 acrAB, higher = more signal, called active from +8 up or from −8 down.
Assay [8] is described as follows: growth of efflux-deficient E. coli DRC39 – strain DRC39, OD650, 48 h, E. coli filamentation inducers, primary screen (AID 1179).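 Further: screen aims at cell division blockers that make cells filament.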 The conditions noted are these: E. coli DRC39 delta-acrAB growth, higher = more signal, called active from +8 up or from −8 down.
The nature of assay [9]: viability profiling in RPMI8226 myeloma cells – cell-based, resazurin fluorescence, basal, 24 h, PK04 Diversity Set, profiling panel (AID 1180).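 Further: RPMI8826 multiple myeloma cell line at 5000 cells per well; test concentration not given here.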 As to conditions: higher = more signal.
In assay [10] the target is E3 ubiquitin-protein ligase XIAP (Homo sapiens) (UniProt P98170). Description: small molecules binding XIAP protein – biophysical, small-molecule microarray, fluorescence 635 nm, primary screen (AID 1181).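 Further: score merges 667 nm emission and signal to noise over triplicate slides.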 As to conditions: higher = more signal.

The source made the active and inactive calls. Unless noted, how the calls were made is not given here.

Chain of Dihydroorotate dehydrogenase (quinone), mitochondrial (Plasmodium falciparum (isolate 3D7)) (Q08210 whole entry, looked up): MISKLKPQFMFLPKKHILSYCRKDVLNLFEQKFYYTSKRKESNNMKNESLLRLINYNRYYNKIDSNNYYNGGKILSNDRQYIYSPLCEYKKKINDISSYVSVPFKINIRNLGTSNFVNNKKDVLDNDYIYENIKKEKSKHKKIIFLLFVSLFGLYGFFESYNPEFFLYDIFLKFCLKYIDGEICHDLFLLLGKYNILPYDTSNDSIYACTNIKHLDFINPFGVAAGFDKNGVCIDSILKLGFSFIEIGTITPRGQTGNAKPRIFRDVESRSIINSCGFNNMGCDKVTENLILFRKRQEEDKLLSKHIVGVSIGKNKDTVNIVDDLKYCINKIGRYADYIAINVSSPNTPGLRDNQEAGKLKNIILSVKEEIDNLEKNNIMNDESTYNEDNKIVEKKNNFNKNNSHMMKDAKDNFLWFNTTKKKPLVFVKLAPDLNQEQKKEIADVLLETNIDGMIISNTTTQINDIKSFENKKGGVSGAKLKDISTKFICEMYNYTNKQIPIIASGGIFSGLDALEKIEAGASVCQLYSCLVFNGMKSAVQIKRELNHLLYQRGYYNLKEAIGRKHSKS
Chain of E3 ubiquitin-protein ligase XIAP (Homo sapiens) (P98170 whole entry, looked up): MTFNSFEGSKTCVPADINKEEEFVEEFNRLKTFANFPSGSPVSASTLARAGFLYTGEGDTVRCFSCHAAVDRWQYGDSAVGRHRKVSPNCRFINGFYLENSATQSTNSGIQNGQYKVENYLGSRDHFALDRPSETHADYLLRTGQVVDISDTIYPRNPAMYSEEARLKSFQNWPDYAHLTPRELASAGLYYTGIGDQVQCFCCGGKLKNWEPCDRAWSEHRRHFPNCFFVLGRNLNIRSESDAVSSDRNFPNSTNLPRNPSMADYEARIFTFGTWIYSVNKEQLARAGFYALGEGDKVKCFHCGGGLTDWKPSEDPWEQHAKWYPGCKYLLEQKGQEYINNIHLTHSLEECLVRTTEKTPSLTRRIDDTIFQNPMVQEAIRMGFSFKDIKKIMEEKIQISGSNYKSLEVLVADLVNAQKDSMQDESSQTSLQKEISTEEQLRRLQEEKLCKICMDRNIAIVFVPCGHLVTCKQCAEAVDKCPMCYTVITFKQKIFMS

For the compound `CC(C)c1ccc(NN2C(C(O)c3ccc4c(c3)OCO4)C=CC3C(=O)N(c4ccccc4)C(=O)C32)cc1` (stereo not given), the z-score was -1.13 in assay [1]; -0.791 (inactive) in assay [2]; -0.165 (inactive) in assay [3]; 1.08 (inactive) in [5]; 0.266 (inactive) in assay [6]; -0.167 (inactive) in assay [7]. The z-score was -0.563 (inactive) in assay [8] and -0.191 in assay [9]. Also, the composite z-score in assay [4] is -0.0797 (inactive); in assay [10], 0.0641.
As to `CCc1cc2c(nc1CC)CCN(CCC(C)=NOC(C)CN1CCCc3nc(C)c(C)cc31)C2` (stereo not given), the z-score in [1] was -0.644; in assay [2], -0.822 (inactive); in [3], -0.845 (inactive); in assay [5] it was 0.429 (inactive); in assay [6] it was -0.173 (inactive); in [7], 0.278 (inactive). The z-score in [8] is -1.71 (inactive); in assay [9] it was -0.615. Moreover, the composite z-score is 0.244 (inactive) in assay [4] and 1.13 in [10].
With `COc1ccc(-c2nc3c(c4c2C[C@H](C)OC4)CN(CCC(C)C)CC3)cc1`, the z-score in [1] is -0.182; in [2], -0.827 (inactive); in [3], -0.145 (inactive); in assay [5], 0.262 (inactive); in [6], 0.602 (inactive); in assay [7], 1.15 (inactive). Also, the z-score in [8] is 0.479 (inactive); in assay [9] it was -0.239. Moreover, the composite z-score was -0.133 (inactive) in assay [4] and -0.0559 in [10].
With `C=CC[C@]1(C(=O)NCc2ccccc2)N=C(c2ccc(OCCCO)cc2)O[C@H]1c1ccccc1`, the z-score in [1] is 0.527; in assay [2], -0.127 (inactive); in assay [3], -0.223 (inactive); in assay [5], -0.193 (inactive); in assay [6], 1.15 (inactive); in assay [7], 0.0557 (inactive). Moreover, the z-score is -0.126 (inactive) in [8] and -0.0458 in assay [9]. Besides, the composite z-score was -0.649 (inactive) in assay [4] and -0.102 in assay [10].
In the case of `COc1ccc(O[C@H]2C=C[C@@H](c3ccccc3)O[C@@H]2COC(=O)N2CCCCC2)cc1`, the z-score in [1] is 0.54; in assay [2], 0.666 (inactive); in assay [3], 0.0872 (inactive); in assay [5], -0.139 (inactive); in assay [6], -0.499 (inactive); in [7], 0.396 (inactive). Also, the results for the z-score in assay [8] and in assay [9] were 0.349 (inactive) and 0.883, respectively. The values for the composite z-score in [4] and in assay [10] were 0.0964 (inactive) and -0.234, respectively.
As to `CC(CCN1CCc2nc(-c3ccccc3)c(-c3ccccc3)cc2C1)=NOC[C@@H](C)[C@H](OCc1ccccc1)C(C)C`, the z-score is -1.12 in assay [1]; -2.01 (inactive) in assay [2]; 0.504 (inactive) in assay [3]; -0.315 (inactive) in assay [5]; 0.0117 (inactive) in assay [6]; -1.23 (inactive) in assay [7]. Also, the z-score is -0.936 (inactive) in assay [8] and 0.64 in [9]. The results for the composite z-score in assay [4] and in assay [10] were 0.928 (inactive) and -0.04, respectively.
For `CCOC(=O)[C@H](CC(C)C)NC(=O)CCC1CC(OC(=O)NCCc2ccc(F)cc2)CC2(CCCC(COC(=O)NCc3ccccc3)O2)O1` (stereo not given in full), the z-score in assay [1] was -0.816; in [2], -0.849 (inactive); in assay [3], 0.409 (inactive); in assay [5], -0.613 (inactive); in assay [6], -0.0385 (inactive); in [7], -0.221 (inactive). Further, the z-score in assay [8] is -0.565 (inactive); in [9] it was 0.185. For the same compound, the results for the composite z-score in assay [4] and in assay [10] were -2.24 (inactive) and -0.0333, respectively.
For the compound `COc1cccc([C@H]2Oc3ccc(OC)cc3C(=NOC(C)CN3CCCc4nc(C)c(C)cc43)[C@@H]2O)c1` (stereo not given in full), the z-score in assay [1] was -0.948; in assay [2] it was -0.872 (inactive); in [3], -0.944 (inactive); in assay [5], -0.136 (inactive); in assay [6], -0.168 (inactive); in assay [7], -0.0128 (inactive). Also, the z-score is -0.565 (inactive) in [8] and -0.948 in assay [9]. Moreover, the composite z-score is 0.956 (inactive) in [4] and 0.271 in assay [10].
`CO[C@@H]1COC(=O)CC=C[C@@H](C)COC(=O)[C@H](COCc2ccccc2)NC(=O)CC=C[C@H]1C`: the z-score in assay [1] was -0.466; in assay [2], -0.591 (inactive); in assay [3], 0.579 (inactive); in assay [5], -0.969 (inactive); in assay [6], 0.158 (inactive); in assay [7] it was 0.489 (inactive). Besides, the z-score in assay [8] was -0.0248 (inactive); in assay [9], 0.783. For the same compound, the values for the composite z-score in assay [4] and in assay [10] were 0.777 (inactive) and 0.122, respectively.
As to `CC(CCC(=O)OC[C@H]1O[C@H](C#Cc2ccccc2)C=C[C@@H]1Oc1ccc(C)cc1)=NOC[C@@H](O)[C@H]1O[C@@H]2OC(C)(C)O[C@@H]2[C@H]1O`, the z-score in assay [1] is -0.279; in assay [2], 0.197 (inactive); in [3], 0.134 (inactive); in [5], -0.324 (inactive); in assay [6] it was 0.71 (inactive); in assay [7] it was 0.844 (inactive). For the same compound, the z-score in assay [8] is 1.1 (inactive); in assay [9], 0.0234. Moreover, the composite z-score in assay [4] was -2.15 (inactive); in assay [10], -0.325.
